Bioassay records deposited in PubChem BioAssay by The Scripps Research Institute Molecular Screening Center.
ULK1 inh: human ULK1 kinase inhibition, primary screen; AID 1259251; 1.9% of 30,000 active; AlphaScreen Atg13 phosphorylation by ULK1, luminescence; inhibition, % at 5.96 µM; in the data active means inhibition above about 43%;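 further: 0% = median of compound wells and 100% = no enzyme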
ASK1 primary: inhibitors of human ASK1 kinase. Q99683. AlphaScreen MKK6 phosphorylation by ASK1, luminescence. inhibition, % at 7.44 µM. 0.99% of 22,000 active; in the data active means inhibition above about 35%;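 further: 0% = median of compound wells and 100% = no enzyme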
TruHits interf: interferes with AlphaScreen TruHits signal in ASK1 counter-screen; AlphaScreen TruHits beads, signal interference counterscreen; IC50, µM; 20% of 220 active; shares compounds with ASK1 primary;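 active means IC50 of 10 µM or lower in the counterscreen; inactive means IC50 above 10 µM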;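 further: loss of AlphaScreen light from TruHits beads alone with no ASK1 enzyme present; potency of signal reduction so a low IC50 flags an assay artifact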
* hit, by the source's call; i = inactive; nt = no result given; ! = repeats disagree. Sampled rows, rich in hits. Any-hit rate of the full collection: about 2.5%.

SMILES	ULK1 inh	ASK1 primary	TruHits interf
CCN(CC)C(=O)C1CCCN(c2ncc(C(=O)Nc3ccc(Oc4ccccc4)cc3)s2)C1 (centres undefined)	-5	4	nt
c1cc(-n2cnc3c(NC4CC4)nc(Nc4ccc(N5CCOCC5)cc4)nc32)cs1	25	43*	>20
O=C(NCCOc1ccccc1)C1CCN(c2ccc(Nc3ccc(N4CCOCC4)cc3)nn2)CC1	5	-2	nt
CNC[C@H](O)c1ccc(O)c(O)c1	0	nt	nt
Cc1cc(Nc2ccc(N3CCOCC3)cc2)nc(Nc2ccncc2)n1	5	21	nt
Cc1cnc(Nc2ccc(-n3ccnc3)cc2)nc1NCCc1ccc(O)cc1	29	-12	nt
FC(F)(F)c1ccc(Cn2cnc3c(NCc4ccccc4)nc(-c4ccc(N5CCOCC5)nc4)nc32)cc1	2	45*	>20
Cc1ncn(-c2ccc(Nc3ncc4cccc(-c5cnn(-c6ccccc6)c5)c4n3)cc2)n1	16	10	nt
CC(=O)Nc1ccc(Nc2nc(N3CCN(c4ccccn4)CC3)nc3c2ncn3Cc2ccc(C(F)(F)F)cc2)cc1	-58	6	nt
FC(F)(F)c1ccc(Cn2cnc3c(Nc4ccc5c(c4)OCO5)nc(NC4CCN(Cc5ccccc5)CC4)nc32)cc1	15	46*	>20
c1cc(-c2ccnc(Nc3ccc(-c4nn[nH]n4)cc3)n2)cc(N2CCOCC2)c1	-24	-4	nt
Cc1ccc(CN2C(=O)NC3(CCN(CC(=O)Nc4ccc(F)cc4)CC3)C2=O)cc1	-4	nt	nt
CCCNc1ccnc(Nc2cccc(N(C)C)c2)n1	13	22	nt
NNCC1CCCCC1	-11	nt	nt
CCCNC(=O)c1csc(Nc2cccnc2)n1	2	1	nt
Cc1nc(C)n(-c2ccc(Nc3nccc(-c4cc(F)cc(-c5ncco5)c4)n3)cc2)n1	13	38*	>19
CN1CCN(c2ccc(Nc3cc(Nc4ccccc4C(N)=O)ccn3)cc2)CC1	40	7	nt
c1cc(Nc2ccc3nc[nH]c3c2)cc(Nc2ccc(N3CCOCC3)cc2)n1	3	11	nt
CCOC(=O)c1cnc2cc(-c3ccc(OC)cc3)[nH]n2c1=O	-8	nt	nt
CCOc1ccc(-c2cc(=O)c3cc(NC(=O)c4ccc(OC)c(OC)c4)ccc3o2)cc1	7	nt	nt
CC(C)n1cnc2c(Nc3ccc(N4CCOCC4)cc3)nc(Nc3ccc(-n4ccnc4)cc3)nc21	67*	36*	>19
CC(=O)[C@@]1(O)CC[C@H]2[C@@H]3C[C@H](C)C4=CC(=O)C=C[C@]4(C)[C@@]3(F)[C@@H](O)C[C@@]21C	-6	nt	nt
CCN(CC)c1nc(Nc2ccc(N3CCOCC3)cc2)nc(Nc2ccc(-n3ccnc3)cc2)n1	-24	41*	6*
Cc1ncn(-c2ccc(Nc3nccc(-c4cc(F)cc(-c5cnoc5)c4)n3)cc2)n1	19	16	nt
OCCNc1nc(Nc2cnccn2)nc2nc[nH]c12	21	7	nt
SMILES	ULK1 inh	ASK1 primary	TruHits interf
O=C(NCCO)c1csc(Nc2ccc(C(F)(F)F)cc2)n1	-7	-21	nt
COc1ccc(C(O)C(=O)N2CCC[C@H]2C(=O)Nc2ccc3[nH]ncc3c2)cc1 (some centres undefined)	6	3	nt
CC(C)n1cnc2c(NC3CCN(Cc4ccccc4)CC3)nc(Nc3cccc(N(C)C)c3)nc21	18	36*	i
CC(C)n1cnc2c(NCCOc3ccccc3)nc(Nc3ccc(-n4ccnc4)cc3)nc21	-2	27	nt
Cc1ccc(-c2ncn(-c3ccc(Nc4ncc(Cl)c(-c5ccnn5C)n4)cc3)n2)cn1	7	43*	>19
Cc1[nH]ncc1-c1ccc2cnc(Nc3ccc(-n4cnc(N5CCOCC5)n4)cc3)nc2c1	76*	-45	nt
CN(C)CCCOc1cc(-c2cn[nH]c2)c(F)cc1NC(=O)C(N)c1ccc(Cl)cc1 (centres undefined)	20	10	nt
OC1(C#Cc2ccccc2)CCCCC1	-7	nt	nt
Nc1nc(Nc2ccc(N3CCOCC3)cc2)cc(Nc2ccc3c(c2)OCO3)n1	16	37*	>17
O=C1CCCN1CCCNc1nc(Nc2ncccn2)nc2nc[nH]c12	6	-18	nt
COc1cc(-c2cn[nH]c2)ccc1NC(=O)N(C)Cc1ccccc1	-10	-5	nt
NC(=O)c1cnc(Nc2ccnc(Nc3ccc(N4CCOCC4)cc3)c2)s1	28	-2	nt
CC(C)n1cnc2c(NCc3nc4ccccc4[nH]3)nc(Nc3ccccn3)nc21	25	1	nt
Cc1cnc(-c2c(C)noc2C)nc1NCCO	-3	4	nt
COc1ccc(CCNC(=O)c2ccnc(Nc3cccc(N(C)C)c3)c2)cc1	0	41*	>20
Cc1ncn(-c2ccc(Nc3ncc4cccc(-c5ccccc5)c4n3)cc2)n1	12	-74	nt
c1ccc2c(Nc3nc4ncnc(NCCN5CCOCC5)c4[nH]3)nccc2c1	1	-2	nt
CN1CCN(c2ncn(-c3ccc(Nc4nccc(-c5cc(C#N)cc(N6CCC(O)CC6)c5)n4)cc3)n2)CC1	-51	41*	>19
O=C(Nc1ccccc1)c1cnc(NCCCN2CCCC2=O)s1	-35	0	nt
CC(=O)Nc1ccc(Nc2ncnc3c2nc(-c2ccc(C(=O)NC4CC4)cc2)n3C(C)C)cc1	-6	7	nt
FC(F)(F)c1ccc(Cn2cnc3c(Nc4ccc(N5CCOCC5)cc4)nc(NC4CCN(Cc5ccccc5)CC4)nc32)cc1	-5	37*	i
COc1cc2nc(Nc3nccc4ccccc34)nc(Nc3ccc(NC(C)=O)cc3)c2cc1OC	-2	69*	>19
c1ccc(CN2CCC(Nc3cc(Nc4ccc(N5CCOCC5)cc4)ncn3)CC2)cc1	8	-5	nt
CN1CC[C@@H](Oc2cc(-c3cn[nH]c3)ccc2NC(=O)[C@@H]2COc3ccccc3O2)C1	5	1	nt
CC(=O)N/N=C/c1ccc([N+](=O)[O-])o1	15	nt	nt
SMILES	ULK1 inh	ASK1 primary	TruHits interf
CCC(C)n1c(C2COc3ccccc3O2)nc2ncc(-c3ccncc3)cc21 (centres undefined)	-3	5	nt
CC(=O)c1cccc(-c2ccc(C(=O)NCCc3ccc(O)cc3)s2)c1	-17	-10	nt
CC(=O)c1cccc(-c2nc(NCc3ccccc3)c3ncn(Cc4ccc(C(F)(F)F)cc4)c3n2)c1	-5	46*	>19
CC1(C)COc2ccc(NC(=O)CCc3ccccc3)cc2NC1=O	-10	nt	nt
COc1ccc(-c2nc(C)cc(NC3CC3)n2)cn1	-1	0	nt
COc1cc(N2CCN(C)CC2)ccc1Nc1cc(Nc2ccccc2-c2ncccn2)c(C(F)(F)F)cn1	53*	38*	i
FC(F)(F)c1ccc(Cn2cnc3c(NCc4ccccc4)nc(Nc4ccccc4)nc32)cc1	-4	46*	>20
CN(C)c1cccc(Nc2nc(NCCc3ccc(O)cc3)c3ncn(Cc4ccc(C(F)(F)F)cc4)c3n2)c1	32	37*	>19
Cc1cc(NCCc2ccc(O)cc2)nc(N2CCN(Cc3ccc4c(c3)OCO4)CC2)n1	8	37*	>18
COc1ccc(CCNc2nc(Nc3cccc(N(C)C)c3)nc3c2ncn3C(C)C)cc1	9	37*	>20
O=C(Nc1ccc2[nH]ncc2c1)[C@@H]1CCCN1	38	3	nt
CC(C)N1CCN(c2ccc(OC[C@H]3CO[C@](Cn4cncn4)(c4ccc(Cl)cc4Cl)O3)cc2)CC1	-1	nt	nt
CN(C)c1cccc(Nc2nc(NCCc3ccc(O)cc3)c3ncn(-c4ccccc4)c3n2)c1	16	37*	>20
